Screening data as filed in PubChem.
In the library only some 7.5% were active in any assay of this set; here they are far more common.
TSHR antagonist: blocks TSH signaling through the human TSH receptor. TSHR-expressing cells, TSH-stimulated cAMP HTRF, 2 h; hits give low values. activity change, negative = inhibition, % at 11.5 µM. actives 0.2% (n = 330,000);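 active = activity change below a set negative limit, meaning inhibition stronger than a set level, cut at about -70% in these data; inconclusive = activity change between two set negative limits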
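Competitive HTRF cAMP read-out (cryptate anti-cAMP antibody, cAMP-d2; 30 min, room temperature) in freshly harvested TSHR cells. Compounds added before TSH at EC80 (4nM final), followed by 2 hours' incubation at 37 deg C.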
B2AR arrestin: recruits beta-arrestin to the human beta2-adrenergic receptor | Potency, µM (top dose mostly 46.1 µM), inactives show top-dose activation, actives largely listed as activators | beta-arrestin recruitment to beta2AR, cell-based reporter | actives 0.02% (n = 330,000) | AID 492947;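 also: potency is read from the fitted curve at half-maximal effect; 0% = DMSO controls and full agonism = EC100 isoproterenol or metaproterenol; nearly all actives have a fitted effect of over 65% in size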
Target sequence (P07550 whole entry, looked up): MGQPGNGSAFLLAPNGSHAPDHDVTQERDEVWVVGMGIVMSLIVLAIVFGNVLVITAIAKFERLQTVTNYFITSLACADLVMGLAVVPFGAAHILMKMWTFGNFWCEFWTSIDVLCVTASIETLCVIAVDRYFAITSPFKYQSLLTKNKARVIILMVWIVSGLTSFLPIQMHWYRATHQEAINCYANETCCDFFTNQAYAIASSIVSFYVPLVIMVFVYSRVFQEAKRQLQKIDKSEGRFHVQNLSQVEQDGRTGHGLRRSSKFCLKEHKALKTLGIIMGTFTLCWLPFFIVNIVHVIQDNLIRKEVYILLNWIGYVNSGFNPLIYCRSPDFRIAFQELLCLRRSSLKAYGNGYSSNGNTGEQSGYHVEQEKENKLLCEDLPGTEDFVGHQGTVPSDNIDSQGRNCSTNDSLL
Gal4-VP16 FLuc: Gal4-VP16 reporter inhibition counter-screen. Drosophila S2 Gal4-VP16 UAS-luciferase, luminescence, 20 h. Potency, µM (titrated, usually from 53.6 µM), for the others: at the highest dose activity, negative = inhibition, most hits filed as inhibitors. actives 3.5% (n = 310,000). AID 2546;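 also: Gal4-VP16 expression switched on by copper sulfate through the metallothionein promoter; potency is read from the fitted curve at half-maximal effect; nearly all actives have a fitted effect of over 50% in size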
ELG1 DNA repair: blocks ELG1-dependent DNA repair in HEK293T cells; Potency, µM (highest dose often 46.1 µM), without a hit: at the top dose activity change, negative = inhibition, most hits filed as inhibitors; actives 2.3% (n = 330,000); HEK293T ELG1-luciferase reporter, luminescence, 16 h; DNA damage induced by 5-fluorouridine; AID 504467; also: potency is read from the fitted curve at half-maximal effect; nearly all actives have a fitted effect of over 55% in size
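5-Fluorouridine DNA damage + compound/DMSO, 2,000 cells/well, 16 h, 37 °C/5% CO2. ONE-Glo, 30 min RT, luminescence. Readout = decrease in reporter signal.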
RORgamma inh: inhibitors of mouse ROR gamma transcriptional activity | P51450 | Drosophila S2 Gal4-RORgamma UAS-luciferase reporter, 20 h | Potency, µM (doses to about 53.6 µM), for inactives: at the highest dose activity change, negative = inhibition, usual class: inhibitors | actives 5.4% (n = 310,000) | AID 2551; also: potency is read from the fitted curve at half-maximal effect; nearly all actives have a fitted effect of over 60% in size
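Stably transfected Drosophila Schneider cells are the test system, with ROR gamma fused to Gal4 and luciferase under UAS control; luminescence is read after 20 hr of 700 uM copper sulfate induction at ambient temperature.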
The depositor's hits bear a star; ? = inconclusive; · = no result given; [ ] = dose if it differs, or a comment. Unless noted, calls follow the shape of the dose curve; as a rule, active = well fitted curve in the direction sought with a large enough effect; inconclusive = small, poorly fitted or top-dose-only effect, or another doubt; inactive = no such curve, though single readings can be large; an effect the other way counts as inactive or inconclusive. Unless noted, % is scaled to controls: 0 for no effect and ±100 for the full control effect.

SMILES	TSHR antagonist	B2AR arrestin	Gal4-VP16 FLuc	ELG1 DNA repair	RORgamma inh
CC(C)n1c(C(F)(F)F)nc2cc(C(=O)N3CCCCC3)ccc21	7	-1%	6%	?	?
CCOC(=O)C/C(N)=N/NC(=O)c1ccc(Cl)cc1Cl	1	-1%	?	14%	7.9µM*
CCc1cc2c(nc1CC)CCN(CC/C(C)=N/OC[C@@H](C)[C@H](OCc1ccccc1)C(C)C)C2	·	·	0%[10 µM]	·	24%[10 µM]
COc1ccc(NC(=O)CCNS(=O)(=O)c2ccc(C)c(C)c2)cc1OC	0	0%	2%	-10%	10%
COc1ccc(CCNC(=O)c2nnn(CC(=O)Nc3ccc(C)cc3C)c2N)cc1OC	-82*	0%	-15%	-4%	-29%
O=C(Nc1ccc([N+](=O)[O-])cc1)c1nc[nH]c1C(=O)NC1CCCCC1	-3	-1%	3.5µM*	?	1.6µM*
O=C(Nc1ncc(S(=O)(=O)c2ccc([N+](=O)[O-])cc2)s1)c1cccc2ccccc12	-82*	-1%	-16%	-12%	?
C/C(=N\NC(=O)c1cc(C)nc2ccccc12)c1ccco1	-4	0%	4%	-6%	-26%
O=C(Nc1ccccc1)NC1CCS(=O)(=O)C1 (centres undefined)	5	-1%	15%	14%	-21%
Cc1[nH]n(-c2ccc([N+](=O)[O-])cc2)c(=O)c1C=NCCc1c(C)[nH]c2ccccc12	-1	-1%	1%	26µM*	17%
O=C(N/N=C/c1cnc(N2CCCCC2)s1)c1ccc(C(F)(F)F)cc1	-2	-1%	3.5µM*	-6%	2µM*
COc1cc(OC)cc(C(=O)NC(=S)Nc2cccnc2)c1	-5	0%	-19%	12%	24%
O=[N+]([O-])c1ccc(-n2nnnc2-c2ccccc2)c([N+](=O)[O-])c1	24	-3%	5.6µM*	?	4µM*
Cc1ccsc1C(=O)OCC(=O)NCc1ccc(Cl)cc1	-5	0%	·	27%	·
COc1ccc(C2/C=C\CN(S(=O)(=O)c3ccc(C)cc3)CC(=O)N2Cc2cccc(F)c2)cc1 (centres undefined)	-6	0%	4%	21µM*	17%
COc1cc2nc(CN3CCC(Cc4ccccc4)CC3)[nH]c(=O)c2cc1OC	29	0%	3%	-7%	11µM*
COc1ccc(/C=C/C2=CC(C)(C)NC(=S)N2)cc1	-8	4%	2.5µM*	?	1.3µM*
CC(=O)Nc1ccc(NC(=O)c2c(-c3ccccc3Cl)noc2C)cc1	6	0%	2%	-3%	8%
Cc1ccc(S(=O)(=O)CCc2nnc(NC(=O)c3ccccn3)s2)cc1	1	1%	7.1µM*	-26%	?
COc1cc(/C=C/c2ccc3cccc(O)c3n2)cc(Cl)c1OC	0	0%	4.5µM*	?	0.79µM*
Cn1cc(CN2CCC(C(=O)Nc3cccc(-c4cscn4)c3)CC2)cn1	-7	-1%	-6%	1%	-42%
CCCCOC(=O)c1ccc(NC(=O)c2cc(Cl)c(Cl)cc2C(=O)O)cc1	0	0%	5%	5%	19%
c1ccc(-c2cccc(N3CCC4(CCNCC4)CC3)c2)cc1	·	·	-20%	·	?
N#C[C@H]1[C@H](c2ccccc2)[C@](C#N)(C(=O)c2ccccc2)[C@@H]2C=Cc3ccccc3N21	0	0%	-10%	13µM*	24%
CCc1ccc(NC(=S)N2CCNC(=O)C2CC(=O)OC)cc1 (centres undefined)	1	0%	4%	-2%	-41%
SMILES	TSHR antagonist	B2AR arrestin	Gal4-VP16 FLuc	ELG1 DNA repair	RORgamma inh
O=C(Nc1cccc(Cl)c1)c1ccc(F)c(S(=O)(=O)N2CCN(c3ccccn3)CC2)c1	-13	-1%	-3%	13µM*	?
O=C(Nc1nc(-c2ccccc2)cs1)c1ccco1	-31	-1%	-2%	?	26%
C=CCn1c(SCC(N)=O)nc2sc3c(c2c1=O)CCC3	-7	0%	?	-14%	-37%
COC(=O)c1cnn(-c2ccccc2)c1/C=N/NC(=S)Nc1ccccc1	-12	0%	3.5µM*	21µM*	0.89µM*
Cc1sc2nc(CN3CCN(c4ccc(O)cc4)CC3)[nH]c(=O)c2c1C	15	-2%	-3%	21µM*	-1%
CC(=O)c1sc(NC(=O)c2cc3c(C)nn(-c4ccccc4)c3s2)nc1C	12	-1%	-8%	9%	-8%
CCOC(=O)Nc1sc(C(=O)N(CC)CC)c(C)c1C(=O)OCC	-10	4%	2%	0%	?
O=C(Nc1nnc(-c2ccc3c(c2)CCCC3)o1)c1ccc(Cl)cc1Cl	-21	0%	1.6µM*	1%	1.6µM*
COc1cccc(/C=C/c2ccc3cccc(O)c3n2)c1OC	-7	4%	5.6µM*	?	2.8µM*
CS(=O)(=O)N1CCC2(CCCN(Cc3ccccc3)C2)CC1	·	·	-5%	·	4%
COc1cccc2c(=O)cc(C)n(CC(=O)Nc3cccc(C)c3)c12	-8	0%	11µM*	?	?
S=c1nc(-c2csc3c2CCCC3)[nH][nH]1	-3	0%	11µM*	1%	4µM*
Cc1cccc(NC(=S)NCCN2CCOCC2)c1C	8	2%	1%	12%	?
CCCC(C(=O)NC1CCCC1)N(Cc1ccc(OC)cc1)C(=O)c1snc(C(N)=O)c1N (centres undefined)	3	-1%	11%	-4%	-28%
CC(C)CCN(C(=S)Nc1cccc(F)c1)C(C)c1cccs1 (centres undefined)	3	0%	?	?	20µM*
Nc1ncnc2c1ncn2[C@@H]1O[C@H](C(=O)N2CCN(CC(=O)Nc3cccc4c3CNC4=O)CC2)[C@@H](O)[C@H]1O	·	·	-1%	·	-13%
CCN(CC)S(=O)(=O)c1ccc(NC(=O)CCN2C(=O)C3CC=CCC3C2=O)cc1 (centres undefined)	13	0%	·	8%	·
O=C(O)C(O)C(O)(Cc1ccc(O)cc1)C(=O)O (centres undefined)	·	·	?	·	-6%
O=C(O)c1cc(Oc2ccc([N+](=O)[O-])cc2)cc(Oc2ccc([N+](=O)[O-])cc2)c1	·	·	3%	·	10%
COC[C@@H](O)[C@@H](OC)[C@H](OC)[C@H](Cc1c(OC)cc(OC)cc1OC)OC	·	·	-2%	·	-9%
Cc1ccc(CNC(=O)CSc2nc3ccccc3[nH]2)cc1	-6	-1%	·	19%	·
COc1ccc(Cl)cc1NC(=S)NCCc1c[nH]c2ccccc12	-27	0%	7.1µM*	-9%	5.6µM*
COc1cccc(NC(=O)Nc2cccs2)c1	10	0%	5µM*	?	6.3µM*
COc1ccc(/C=C2\SC(=S)N(CCCC(=O)N3CCCCC3CCO)C2=O)cc1 (centres undefined)	-7	0%	3.5µM*	?	2.2µM*
CCC1=NN(C(=O)c2ccc(C)cc2)C(O)(c2ccc(Br)cc2)C1 (centres undefined)	1	0%	13µM*	5%	?
O=C(Nc1cccc(Cl)c1)NC1(C(=O)NCc2cccs2)CCCCC1	10	0%	-21%	?	-33%
CC1CCN(c2nc3ccc(C(=O)NCCCN4CCCCC4)cc3s2)CC1	11	0%	4%	?	1%
COc1cccc(C(C)NC(=O)Nc2cccc(C(F)(F)F)c2)c1 (centres undefined)	15	-1%	35µM*	-4%	?
